# In all, about 33,000 sequences were measured (“E-score (-0.5 to 0.5)”: median about -0.054, highest 2% from about 0.39 on). This excerpt belongs to a sample that is enriched for the highest values.
# Target: Ylr278c (UniProt Q05854)
# Test: PBM E-score (8-mer binding enrichment) (E-score (-0.5 to 0.5)); higher = stronger / more preferred TF binding
# Details: protein concentration: 200 nM; construct: GST-DNA-binding domain
# Procedure, shortened: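 E-scores (a modified Wilcoxon-Mann-Whitney statistic) were assigned by the Universal PBM Analysis Suite to every ungapped eight-base word pooled with its reverse complement. The input came from universal all-10-mer Agilent arrays made double-stranded by primer extension and probed with GST-tagged yeast transcription factors at about 100-200 nM. Fluorescent anti-GST detected bound protein, and masliner normalised the scans.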
# Chain of UniProt Q05854 (Q05854 whole entry): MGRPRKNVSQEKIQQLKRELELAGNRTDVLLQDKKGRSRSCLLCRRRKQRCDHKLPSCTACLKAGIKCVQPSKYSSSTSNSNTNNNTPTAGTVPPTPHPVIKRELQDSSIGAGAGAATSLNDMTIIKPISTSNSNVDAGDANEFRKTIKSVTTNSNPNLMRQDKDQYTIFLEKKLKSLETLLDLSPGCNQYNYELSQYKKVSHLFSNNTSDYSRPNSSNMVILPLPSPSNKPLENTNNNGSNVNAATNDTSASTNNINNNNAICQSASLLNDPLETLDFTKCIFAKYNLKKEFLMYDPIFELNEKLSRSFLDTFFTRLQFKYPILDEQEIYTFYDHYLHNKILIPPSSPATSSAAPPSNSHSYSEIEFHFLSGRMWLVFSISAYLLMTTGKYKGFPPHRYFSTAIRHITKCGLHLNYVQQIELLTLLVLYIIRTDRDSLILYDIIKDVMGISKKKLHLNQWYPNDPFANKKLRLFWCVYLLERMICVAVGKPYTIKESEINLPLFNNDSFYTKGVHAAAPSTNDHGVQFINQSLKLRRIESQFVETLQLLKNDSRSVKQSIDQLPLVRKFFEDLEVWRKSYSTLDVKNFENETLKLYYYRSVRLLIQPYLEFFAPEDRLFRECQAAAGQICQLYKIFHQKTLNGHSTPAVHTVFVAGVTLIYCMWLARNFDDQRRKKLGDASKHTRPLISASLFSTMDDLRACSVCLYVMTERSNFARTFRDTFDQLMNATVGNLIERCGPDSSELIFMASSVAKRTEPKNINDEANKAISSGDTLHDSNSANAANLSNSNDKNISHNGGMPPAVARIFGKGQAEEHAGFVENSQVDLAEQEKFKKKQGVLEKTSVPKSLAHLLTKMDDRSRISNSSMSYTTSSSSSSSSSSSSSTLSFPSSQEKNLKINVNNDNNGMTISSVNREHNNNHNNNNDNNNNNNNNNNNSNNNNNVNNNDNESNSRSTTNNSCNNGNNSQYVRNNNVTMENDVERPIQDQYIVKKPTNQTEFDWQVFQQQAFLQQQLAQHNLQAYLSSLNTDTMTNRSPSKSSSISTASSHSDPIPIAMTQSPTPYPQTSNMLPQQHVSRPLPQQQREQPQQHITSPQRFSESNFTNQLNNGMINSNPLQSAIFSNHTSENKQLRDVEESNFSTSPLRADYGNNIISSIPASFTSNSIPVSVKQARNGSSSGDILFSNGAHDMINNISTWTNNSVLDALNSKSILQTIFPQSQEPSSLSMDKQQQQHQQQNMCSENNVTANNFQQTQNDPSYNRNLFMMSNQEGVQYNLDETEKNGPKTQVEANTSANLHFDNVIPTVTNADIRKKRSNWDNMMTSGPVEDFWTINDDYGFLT
row,Sequence,PBM E-score
1,AAATTCCG,0.471
2,AGATCGGC,0.224
3,CAGCACCC,-0.0668
4,CATCCCGG,0.342
5,ACGACACC,0.0263
6,AGACCCAC,-0.00095
7,CATGCCGA,0.217
8,GGGAGACC,-0.0886
9,GCTGCACC,0.00051
10,AAACTCCT,0.23
11,CACCAAAC,-0.119
12,CTACACGC,-0.235
13,AATTTCTC,0.121
14,AACCCGGA,0.435
15,CGCCGGAG,0.459
16,GGAGCGGA,0.396
17,AGCTAGTA,-0.114
18,ACTACAAA,-0.0603
19,AAATCCCG,0.426
20,CCGATCGG,0.43
21,ATCCGTGC,0.125
22,CCATCGGG,0.259
23,TCCGGCGA,0.437
24,TAGGTAAA,-0.0912
25,CGGAGAAC,0.445

row,Sequence,PBM E-score
1,ATATCCGG,0.413
2,AGGAGACC,-0.145
3,AGCTCCGG,0.458
4,ATTGCATC,-0.105
5,CGCCGGTC,0.388
6,CAACGGCG,0.207
7,CCGGACAA,0.444
8,TGGAGGAA,-0.131
9,TCCCTCAA,-0.106
10,ACATCAAC,0.05
11,CACTCCTG,-0.0899
12,ACGGAGTC,0.398
13,CCTCCCTC,0.0572
14,GATCTAAA,0.0142
15,ACCGCCCA,0.154
16,ATTGGCAC,-0.247
17,GTTTCTGA,0.0572
18,CCCCGGCA,0.318
19,ACGGACAA,0.355
20,GAGTTCAC,0.0107
21,AACCTTCA,-0.245
22,ACGTAGAC,-0.244
23,ATCGGTGG,0.13
24,AATTCAGG,0.127
25,CCGCGCCG,0.4

row,Sequence,PBM E-score
1,ATAGTCCC,-0.153
2,CACGGATC,0.242
3,CAGGAACG,-0.153
4,CAGGCCGG,0.176
5,AGCGCGGA,0.325
6,CGCTCCCG,0.115
7,CTGAGGAC,0.0445
8,ACGGATCG,0.142
9,CACCGCCC,0.218
10,AGGTCAAA,-0.237
11,AATAGATT,-0.0366
12,CAATGGTG,-0.248
13,AGAGATTG,-0.112
14,CAATGGGC,-0.106
15,GATCCGCC,0.276
16,ACCTCCGA,0.454
17,CAGGAGAG,-0.205
18,CATTTCCA,-0.0597
19,CGTGCATC,-0.152
20,TCCTCCCA,0.0879
21,CCGGATTC,0.405
22,ATCGCCGA,0.373
23,GTACGGAA,0.31
24,CCACTCCA,-0.0346
25,AATATCCC,0.211

row,Sequence,PBM E-score
1,GACTGCTA,-0.277
2,ATCCTCCC,0.0358
3,AATTCAAT,-0.026
4,AAGGAGAA,-0.0157
5,CACCTCCC,-0.129
6,CGGGAGGA,0.25
7,ATTCGGAG,0.422
8,CCAGGCAC,-0.0214
9,AACTTCCT,0.00298
10,ACCCCGAA,0.392
11,ACTAATGC,0.126
12,ATCCTCAG,0.0306
13,CTGAAATC,0.0679
14,AAGTCCGT,0.433
15,CTCGGCGA,0.354
16,CCCATCTC,0.0175
17,CACGGACG,0.22
18,ACCGGAAT,0.389
19,ATTCCGTG,0.361
20,AAATTCCA,0.115
21,GAGGAGAC,-0.0694
22,TCGGACGA,0.271
23,ACCTAGCT,-0.1
24,ATTCCCAA,-0.06
25,GCCGGGAA,0.329

row,Sequence,PBM E-score
1,CGGAGCGC,0.391
2,ACATTGAG,-0.114
3,CTTACAGA,-0.0798
4,TAGTCCGA,0.415
5,CCCACCGA,0.00192
6,GGAACTCA,0.189
7,CTAACAAC,-0.0734
8,CCCGGATA,0.351
9,TACGCGAA,-0.0238
10,ATAAGTTA,-0.103
11,CCGGATAA,0.417
12,CACACCCA,-0.107
13,GCCTTTAC,-0.0652
14,CGGAGAAA,0.477
15,TCCGAAAA,0.431
16,CTGGTTGC,0.123
17,ATACCCCC,0.0218
18,ATGGAGTC,0.0654
19,GGGACGGA,0.369
20,CGGAGATA,0.483
21,TCGGAAAA,0.426
22,CGGGCGTA,0.178
23,CAATCCGA,0.251
24,ACTCCCAT,-0.16
25,TCTCCTAA,-0.144

row,Sequence,PBM E-score
1,ACCCGGCA,0.174
2,ATCAGGAG,-0.02
3,AAATCCGT,0.362
4,GTATCGCA,-0.0427
5,GACTGCGA,0.0431
6,ATCCGATA,0.399
7,AGCCGTAT,-0.0908
8,CATAGGAG,-0.136
9,TCGGCGAA,0.372
10,GCCCGGAC,0.406
11,AGTCCGTA,0.328
12,CCCAATAA,-0.0977
13,GTCGGGCA,0.0838
14,GGTCCGAC,0.39
15,CATGGCAC,0.133
16,CCCCCGAA,0.184
17,ACCCAAGT,-0.215
18,CGGATTAG,0.299
19,ATCCGGTC,0.346
20,AGGCCGGC,0.342
21,ACATTGGG,-0.122
22,CCTGAAGA,-0.0995
23,ACCCGGAG,0.46
24,ATGTACTC,-0.0177
25,CCCCTAAC,-0.141

row,Sequence,PBM E-score
1,AGTTAGAC,-0.0203
2,CTCAGAAA,-0.257
3,ATTCCCCC,0.162
4,ACGGAGCC,0.385
5,AGTTCCGC,0.383
6,CCGATCCG,0.424
7,ACGGAGAT,0.465
8,GAGAGTTA,-0.158
9,GCATACCC,-0.0377
10,ACTCCAGA,-0.112
11,GATCCGAA,0.33
12,AGTTCCTG,-0.0874
13,AAATCCAG,-0.0486
14,ACAGTGAG,-0.301
15,CCTCCTGA,-0.172
16,ACGGAACC,0.213
17,GTAAAGAA,-0.0759
18,CCGGGAGA,0.362
19,CCTCCGGA,0.467
20,AGGACTTA,-0.0757
21,TCCCGGAA,0.44
22,ATTTCGGA,0.45
